Screens (PubChem BioAssay)
RORg inh: qHTS for inhibitors of ROR gamma transcriptional activity; Potency, µM (series often up to 53.6 µM), hits mostly inhibitors; Nuclear receptor ROR-gamma (Mus musculus), P51450; 310,000 tested, 5.4% active; Drosophila S2 Gal4-RORgamma UAS-luciferase reporter, 20 h; AID 2551, 2010; further: nearly all actives have a fitted effect of over 60% in size
Target sequence (P51450 whole entry, looked up, the tested form may be a part): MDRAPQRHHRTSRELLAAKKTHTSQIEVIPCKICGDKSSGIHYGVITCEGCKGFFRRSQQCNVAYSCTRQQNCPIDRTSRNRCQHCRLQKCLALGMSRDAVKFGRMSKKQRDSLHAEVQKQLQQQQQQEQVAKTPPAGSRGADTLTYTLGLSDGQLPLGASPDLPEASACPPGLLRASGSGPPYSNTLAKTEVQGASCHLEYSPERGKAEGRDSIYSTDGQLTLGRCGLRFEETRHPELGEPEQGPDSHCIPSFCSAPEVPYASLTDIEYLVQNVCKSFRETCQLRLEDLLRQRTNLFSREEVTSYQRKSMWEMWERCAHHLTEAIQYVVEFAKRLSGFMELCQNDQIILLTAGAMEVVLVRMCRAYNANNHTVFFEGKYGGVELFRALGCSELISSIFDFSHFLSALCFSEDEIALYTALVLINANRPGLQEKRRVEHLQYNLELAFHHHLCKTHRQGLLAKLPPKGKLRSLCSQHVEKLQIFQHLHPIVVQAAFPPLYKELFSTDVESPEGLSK
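Drosophila Schneider cells stably carrying a metallothionein-driven Gal4 DBD–ROR gamma fusion and a UAS-Photinus luciferase reporter were exposed to compound for 1 hr, then induced with copper sulfate (700 uM final) for 20 hr at ambient temperature before luminescence reading.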
ELG1 repair inh: qHTS screen for small molecules that inhibit ELG1-dependent DNA repair in human embryonic kidney (HEK293T) cells expressing luciferase-tagged ELG1 | Potency, µM (highest dose often 46.1 µM), usual class: inhibitors | 330,000 tested, 2.3% active | HEK293T ELG1-luciferase reporter, luminescence, 16 h; DNA damage induced by 5-fluorouridine; further: nearly all actives have a fitted effect of over 55% in size
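Cells (2,000 per well) received 5-fluorouridine plus test compound or DMSO and were incubated 16 hr at 37 °C, 5% CO2. Luciferase activity was read by luminescence 30 min after ONE-Glo addition; signal suppression marked inhibition of damage-induced ELG1 function.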
TDP1 cell CPT: qHTS for Inhibitors of human tyrosyl-DNA phosphodiesterase 1 (TDP1): qHTS in cells in presence of CPT | chicken DT40 Tdp1-/-;hTDP1 cells + 20 nM CPT, ATP luminescence, 48 h | 420,000 tested, 12% active | AID 686979, 2013 | Potency, µM (doses to about 46.2 µM), actives largely listed as inhibitors; further: nearly all actives have a fitted effect of over 55% in size
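Chicken DT40 Tdp1-/- cells stably complemented with human TDP1 were seeded at 400 cells/well in medium containing 20 nM camptothecin, exposed to pin-transferred compounds, and grown at 37 °C for at least 48 hr. Viability was read as ATP luminescence.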
TDP1 cell noCPT: qHTS for Inhibitors of human tyrosyl-DNA phosphodiesterase 1 (TDP1): qHTS in cells in absence of CPT | Potency, µM (highest dose often 46.2 µM), most hits filed as inhibitors | DT40 Tdp1-/- hTDP1 cells, no CPT, ATP luminescence, 48 h | AID 686978, 2013 | 420,000 tested, 15% active; further: nearly all actives have a fitted effect of over 55% in size
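No-CPT arm: Tdp1-/-;hTDP1 DT40 cells (400/well) plus compounds, incubated ≥48 hr at 37 °C. Readout CellTiter-Glo luminescence.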
Gal4-VP16 FLuc: VP16 counterscreen qHTS for inhibitors of ROR gamma transcriptional activity. Potency, µM (titrated, usually from 53.6 µM), hits mostly inhibitors. 310,000 tested, 3.5% active. Drosophila S2 Gal4-VP16 UAS-luciferase, luminescence, 20 h. AID 2546, 2010;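 further: Gal4-VP16 expression switched on by copper sulfate through the metallothionein promoter; nearly all actives have a fitted effect of over 50% in size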
IL1B secr inh: qHTS for Inhibitors of Inflammasome Signaling: IL-1-beta AlphaLISA Primary Screen | THP-1 LPS/ATP IL-1B secretion, AlphaLISA, 16 h; active compounds read low | activity change, % at 57.5 µM | 360,000 tested, 4.7% active; in the data active means activity change below about -50%; inconclusive means mostly about -30% to -49%
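THP-1 cells pretreated 1 hr with compounds (up to 57.5 uM final), then stimulated with LPS (250 ng/mL final) plus ATP (1.25 mM final); secreted IL-1B measured by AlphaLISA after 16 hr, decreased signal indicating inhibition.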
Numbers stand for hits; i = inactive; ? = inconclusive; nt = no result given; ! = a repeat was not active; [ ] = dose if it differs, or a comment. Only some compounds are listed: those with a hit (about 21% of all), similar ones and a draw of the others. Unless noted, the call rests on the fitted dose curve; in most records, active means well fitted curve in the direction sought with a large enough effect; inconclusive means small, poorly fitted or top-dose-only effect, or another doubt; inactive means no such curve, though single readings can be large; an effect the other way counts as inactive or inconclusive.

SMILES	RORg inh	ELG1 repair inh	TDP1 cell CPT	TDP1 cell noCPT	Gal4-VP16 FLuc	IL1B secr inh
COC(=O)C1=C(c2ccccc2OCc2ccccc2)C[C@@H]2CC[C@H]1N2C(=O)NCCCOC(C)C	nt	i	16.4µM	?	nt	i
Cc1ccc([C@H]2C[C@@H](n3cc(C4CC4)nn3)[C@H](O)CN2Cc2cccs2)cc1	nt	nt	i	i	nt	i
CCc1ccc(-n2c(SC(CC)C(=O)N(CC)CC)nc3n[nH]c(C)c3c2=N)cc1 (stereo unspecified)	nt	nt	2.59µM	2.59µM	nt	nt
COc1ccccc1N1CCN(Cc2ccccc2F)CC1	i	i	i	i	i	i
CCN(CC)CCNC(=O)c1c(O)c2ccccc2n(Cc2ccccc2)c1=O	?	i	18µM	16µM	i	i
COC(=O)[C@@]1(Cc2ccccc2)[C@H]2c3cc(C(=O)N(C)C)n(C)c3C[C@H]2CN1C(=O)c1ccccc1	i	nt	nt	nt	i	nt
COCCNC(=O)CN1C(=O)CN=C(c2ccccc2)c2ccccc21	i	i	i	i	i	i
Cc1cccc(N2CCN(C(=O)CCS(=O)(=O)c3ccc4c(c3)oc(=O)n4C)CC2)c1C	i	?	?	?	i	i
COc1ccc(NC(=O)Nc2ccc3c(c2)C(=O)N([C@H](C)CO)C[C@H](C)[C@@H](CN(C)S(=O)(=O)c2ccc(OC)cc2)O3)cc1	nt	i	?	?	nt	i
N[C@@H](CCP(=O)(O)O)C(=O)O	i	nt	i	i	i	nt
COc1ccccc1OCCCn1cc(C(C)=O)c2ccccc21	i	?	?	18.4µM	?	i
CCCCCn1c(SCCCC)nc2c1c(=O)[nH]c(=O)n2C	i	i	?	?	i	i
C[C@@H]1CC[C@H]2[C@@H](C)C(=O)O[C@@H]3O[C@@]4(C)CC[C@@H]1[C@]32OO4	i	i	0.65µM	4.1µM	i	i
CNC(=O)[C@@H]1C[C@H]1[C@@H](NP(=O)(c1ccccc1)c1ccccc1)c1ccccc1	?	nt	nt	nt	i	nt
CCN(c1cccc(C)c1)S(=O)(=O)c1ccc2c(c1)oc(=O)n2C	i	i	i	?	i	i
Cn1c(O)c(C=NCCCCCCCCCCC(=O)O)c(=O)n(C)c1=O	i	?	i	i	i	i
CN1Cc2c(ccc3c2OCO3)C2C(O)Cc3cc4c(cc3C21)OCO4 (stereo unspecified)	i	nt	2.66µM	1.88µM	i	nt
CC(C)(C)c1csc(NC(=O)Nc2ccccc2)n1	?	?	i	?	i	-94.3
Cc1ccc(Cl)cc1N1CCN(C(=O)C2CCN(S(=O)(=O)c3ccc4c(c3)oc(=O)n4C)CC2)CC1	nt	nt	1.16µM	0.731µM	nt	nt
COC(=O)C1=C(c2ccccc2)C[C@@H]2CC[C@H]1N2C(=O)NCCNC(C)=O	nt	nt	i	i	nt	i
CCC1(C2=NCCN2)Cc2ccccc2O1 (stereo unspecified)	i	i	4.7µM!	4.7µM!	i	i
COC(=O)C1=C(c2cccc(OCc3ccccc3)c2)C[C@@H]2CC[C@H]1N2C(=O)NCc1cccc(OC)c1	nt	?	23µM	15µM	nt	?
Cc1ccc(S(=O)(=O)N(C)C[C@H]2Oc3c(NC(=O)Nc4cccc5ccccc45)cccc3C(=O)N([C@@H](C)CO)C[C@@H]2C)cc1	nt	i	16.4µM	?	nt	?
c1ccc(NNc2ccccc2)cc1	i	nt	nt	nt	i	nt
COc1cc(C(c2c(C)[nH]n(-c3ccccc3)c2=O)c2c(C)[nH]n(-c3ccccc3)c2=O)cc(OC)c1OC	i	i	i	?	i	-78
